# Assay results: ChEMBL document CHEMBL1157539, “Thousands of chemical starting points for antimalarial lead identification” (Nature, 2010)
# Fewer than 10 of roughly 13,000 compounds showed an effect of 50% or more. These entries were drawn from the full list.
# System: Plasmodium falciparum
# Assay: GSK_TCMDC: Inhibition of Plasmodium falciparum 3D7 LDH activity, using an LDH reporter assay. Test compounds present at 2uM
# Format: functional, organism-based
row,SMILES,inhibition [%]
1,Nc1ncc(-c2ccc3nccc(-c4ccncc4)c3c2)cc1S(=O)(=O)N1CCCCC1,3
2,Cc1cc(NCC(c2ccccc2)c2ccccc2)nc(NCC2CCCCC2)n1,3
3,N#Cc1cccc(C(=O)Nc2ccc(-c3ccc(CN4CCCC4)cc3)cc2)c1,0
4,Cc1[nH]c(C)c(-c2ccc(OCc3cc(F)cc(F)c3)nc2)c(=O)c1Cl,0
5,CC(=O)Nc1ccc(CCNC(C)Cc2ccc(C(=O)Nc3ccc(CC(C)NCCc4cccc(Cl)c4)cc3)cc2)cc1 (stereo not given),0
6,c1cc(-c2ccc(CNCCCN3CCOCC3)cc2)cc(-c2nc3ccccc3[nH]2)c1,0
7,Clc1ccccc1C=NN=c1cc[nH]c2ccccc12,0
8,O=C1CCCN1CCCNCc1ccc(-c2ccc(-c3nc4cc(F)ccc4[nH]3)cc2)cc1,0
9,Cc1[nH]c(C)c(-c2ccc(C#Cc3ccc(F)cc3F)cc2)c(=O)c1Br,0
10,COc1ccc(OC)c(-c2ccc(=O)n(CC(=O)Nc3cccc4ccccc34)n2)c1,3
11,CC(C)(C)c1ccc(CNC(=O)/C=C/c2ccc(-c3nc4cc(C(C)(C)C)ccc4[nH]3)cc2)cc1,0
12,CN(C)CCCN1CCN(Cc2ccc(-c3ccc(-c4nc5ccccc5[nH]4)s3)cc2)CC1,4
13,CC(C)Nc1nc(NCCc2c[nH]cn2)nc(Nc2ccc(Oc3ccccc3)cc2)n1,1
14,CN1CCC(NC(=O)c2cc(Oc3ccc4c(c3)CCN4C(=O)Nc3cccc(C(F)(F)F)c3)ccn2)CC1,0
15,FC(F)(F)COc1c(CCNCCCCNCCc2ccc3ccccc3c2OCC(F)(F)F)ccc2ccccc12,0
16,CN(CCN)Cc1cccc(-c2cccc(-c3nc4cc(C(F)(F)F)ccc4[nH]3)c2)c1,0
17,CC(C)CCCC(C)NC[C@@H](O)[C@H](Cc1ccccc1)NC(=O)c1cc(N2CCCC2=O)cc(N(c2ccccc2)S(C)(=O)=O)c1 (stereo not given in full),0
18,ON=C(c1nc2ccccc2[nH]1)c1nc2ccccc2[nH]1,6
19,O=S(=O)(NCCN1CCCC1)c1cccc(-c2ccc(CNCc3ccsc3)cc2)c1,6
20,COc1cccc(CCc2nc3c(N4CCC(Cc5ccccc5)CC4)cccc3n2CC2CNCCO2)c1 (stereo not given),4
21,CCN(CC)CCN(Cc1ccc(-c2ccc(C(F)(F)F)cc2)cc1)C(=O)Cn1c(CCc2ccc(F)c(C#N)c2)nc(=O)c2ccccc21,0
22,CCc1c(CCNCCCCCCNCCc2ccc(Br)cc2)ccc(O)c1O,0
23,Nc1c2c(nc3ccc(Oc4ccc(Cl)cc4)cc13)CCCC2,0
24,Cc1cc(N[C@@H](Cc2ccccc2)C(=O)NCc2cccs2)nc(NCCc2ccccn2)n1,0
25,COc1cc(C=CC(=O)N2CCC(CCN3CCC(c4c[nH]c5ccccc45)CC3)CC2)cc(OC)c1,0
26,COc1cc2nc(N3CCC(CNC(=O)c4ccc(NC(=O)c5ccc(Cl)cc5)cc4)CC3)nc(N)c2cc1OC,0
27,CCNC1=NC2=C(CC(C(C)(C)C)CC2)C2(CCC(C(C)(C)C)CC2)S1 (stereo not given),4
28,Cc1ccc(Cc2c[nH]c(NCCSCc3ccc(CN4CCOCC4)o3)nc2=O)cn1,0

row,SMILES,inhibition [%]
1,Cc1cc(-c2c[nH]c3ncc(-c4cccc5ncccc45)cc23)ccc1C(=O)O,0
2,Cc1cccc2nc(-c3ccc(-c4ccc(CN5CCCCC5)cc4)cc3)[nH]c12,0
3,Cc1cc(I)ccc1Nc1nc2nonc2nc1Nc1ccc(I)cc1C,0
4,CS(=O)(=O)c1ccc(CNCc2ccc(-c3cccc(-c4nc5cc(C(F)(F)F)ccc5[nH]4)c3)cc2)cc1,8
5,Fc1ccc(C=NN=c2cc[nH]c3ccccc23)cc1,4
6,COc1ccc(OCCCCON2C(=N)N=C(N)NC2(C)C)cc1,4
7,COc1cccc(CCN(Cc2ccccc2-c2ccc(CNC3CC(C)(C)NC(C)(C)C3)cc2)C(=O)NC2CCCCC2)c1,0
8,N#Cc1ccc(N2C[C@@H](OCc3ccccc3)C[C@H]2C(=O)NCCC(c2ccccc2)c2ccccc2)c2ccccc12,0
9,CCCCCCOc1ccc(C(=O)N(Cc2ccccc2)c2c(-c3ccccc3)nc3cc(C)ccn23)cc1,3
10,CCc1cccc2sc(N3CCN(C(=O)c4ccc([N+](=O)[O-])o4)CC3)nc12,0
11,CCOc1c(CCNCCCCNCCc2ccc3ccccc3c2OCC)ccc2ccccc12,0
12,CN1CCC(Oc2ccc(CN3CC[C@H](NC(=O)c4ccc(Cl)c(F)c4)C3)c3ccccc23)C1 (stereo not given in full),3
13,CCN(CC)CCN(Cc1ccc(-c2ccc(C(F)(F)F)cc2)cc1)C(=O)Cn1c(CCc2ccccc2F)nc(=O)c2ccccc21,0
14,Cc1cccc2nc(-c3cccc(-c4ccc(NC(=O)c5ccoc5)cc4)c3)[nH]c12,0
15,O=c1cc(NCCCNCc2cccc(OC(F)(F)F)c2)[nH]c2ccccc12,0
16,O=C(Nc1ccc2c(c1)CCC2)N[C@H]1CCN(Cc2ccc(OCCCN3CCCCC3)cc2)C1,0
17,CCN1CCC(N(Cc2ccc(-c3ccc(C(F)(F)F)s3)cc2)C(=O)Cn2c(CCc3cccc(F)c3F)nc(=O)c3ccccc32)CC1,7
18,Fc1ccc2[nH]c(-c3cccc(-c4ccc(CNCc5cnn(-c6ccccc6)n5)cc4)c3)nc2c1,0
19,CNCCNCc1ccc(-c2ccc(-c3nc4cc(F)ccc4[nH]3)cc2)cc1,4
20,O=C1C(=Cc2c(O)ccc3ccccc23)SC(=NCc2ccccc2)N1Cc1ccccc1,0
21,COC(=O)c1cccc(CNCc2cccc(-c3ccc(-c4nc5cccc(C)c5[nH]4)s3)c2)c1,1
22,CCN1CCC(N(Cc2ccc(-c3ccc(C(F)(F)F)cc3)cc2)C(=O)Cn2c(CCc3cccc(F)c3F)nc(=O)c3ccccc32)CC1,3
23,Cc1cccc2nc(-c3cccc(-c4ccc(NC(=O)c5cnccc5C(F)(F)F)cc4)c3)[nH]c12,0
24,CCOC(=O)NC1=NC(C)(C)N(OCCCOc2ccc(C)cc2C)C(NC(=O)OCC)=N1,7
25,CS(=O)(=O)c1cc2c(Nc3ccc(N4CCOCC4)cc3)c(C(N)=O)cnc2cc1Br,0
26,COc1ccc2nccc(N3CCC(CCNCc4cc5c(cn4)OCCO5)CC3)c2c1,6
27,O=C(Nc1cccc(F)c1)N1CCC(CN2CCOC(c3ccccc3)(c3ccccc3)C2)CC1,7
